Test results as given in PubChem BioAssay AID602244 (Sanford-Burnham Center for Chemical Genomics, 2012).
About 1,300 (0.36%) of roughly 360,000 compounds were called active. This is one part of a sample in which actives are shown more often than they occur. Values without a mark were called inactive. Rule as the data show it: active = inhibition above about 34% (passing the limit was not always enough); inactive = the rest.

The molecules below were run against C-X-C chemokine receptor type 6 (Homo sapiens) (UniProt O00574) (assay: CXCR6 receptor inhibitors, primary screen, cell-based, beta-arrestin, luminescence, CHO-K1 PathHunter, 1536-well (AID 602244;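 also: antagonist mode with CXCL16 agonist at 10 nM final; 0% = 10 nM CXCL16 with DMSO and 100% = unstimulated wells without agonist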)). Conditions: at 20 µM, hits give high values.
C-X-C chemokine receptor type 6 (Homo sapiens), sequence (O00574 whole entry, looked up): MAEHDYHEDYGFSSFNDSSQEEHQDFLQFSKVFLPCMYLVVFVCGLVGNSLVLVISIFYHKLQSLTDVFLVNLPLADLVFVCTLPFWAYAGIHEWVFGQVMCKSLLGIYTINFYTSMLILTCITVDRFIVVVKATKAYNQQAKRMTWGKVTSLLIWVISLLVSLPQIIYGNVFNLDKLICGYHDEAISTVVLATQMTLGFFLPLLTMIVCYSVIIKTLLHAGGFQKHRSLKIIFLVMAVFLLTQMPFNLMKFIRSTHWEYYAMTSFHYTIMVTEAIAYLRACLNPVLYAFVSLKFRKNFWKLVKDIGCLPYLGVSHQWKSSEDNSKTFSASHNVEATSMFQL

SMILES	inhibition
CCc1cc2c(=O)n(-c3ccccc3)c(SCC(=O)O)nc2s1	-2%
Cn1cccc1C(=O)NC(=O)COC(=O)Cc1coc2ccc3ccccc3c12	-1.2%
Cc1ccc2c(c1)N(CC(=O)NCCc1ccc(Cl)cc1)C(=O)c1cccnc1O2	-3.1%
COc1cccc(NC(=O)C(=O)c2cn(CC(=O)N3CCOCC3)c3ccccc23)c1	6%
Cc1ccc(/C=N/NC(=O)C2=NNC(c3ccccc3)(c3ccccc3)C2)c(O)c1	49.2% (active)
CC1CN(c2cc(=O)n(-c3cccc(Br)c3)c(=O)[nH]2)CC(C)O1 (stereo unspecified)	-4.7%
Cc1ccc(C(=O)NC2CCN(C(=O)Nc3ccc(F)cc3)CC2)cc1	-6%
COc1cccc(CC(=NO)c2cccc(OC)c2)c1	7.2%
Cc1ccc(S(=O)(=O)N2CC[C@H]3[C@@H](C2)C(=O)C[C@@H](c2ccccc2)N3S(=O)(=O)c2ccc(C)cc2)cc1	-1.4%
CCCNC(=O)c1onc(CSc2ccc(F)cc2)c1C(=O)NC(C)C	2.3%
CC(NC(=O)Nc1cccc([N+](=O)[O-])c1)c1ccc2c(c1)OCO2 (stereo unspecified)	7.9%
CC(C)(C)S(=O)(=O)c1ccccc1-c1noc(-c2ccccc2)c1C(N)=O	-0.6%
Cc1noc(C)c1C(=O)N(CC(=O)NC1CCCC1)Cc1ccccc1F	-0.5%
CCOC(=O)N1CCC(Nc2c(NCCCN3CCN(CC)CC3)c(=O)c2=O)CC1	8.9%
CN(CCCC(=O)Nc1nccs1)S(=O)(=O)c1ccc(Cl)cc1	0.8%
Cc1ccc(NC(=O)CN(C)C(=O)COC(=O)c2nccnc2N)cc1	-1.8%
CCC(=O)OCCNc1nc(-c2ccccc2)nc2ccccc12	40.8% (active)
COc1ccc(NC(=O)c2oc3ccc(S(=O)(=O)N4CCOCC4)cc3c2C)cc1	-0.9%
Cc1cccc(C(=O)Nc2ccc(Oc3cnccn3)cc2)c1	1.5%
Cc1ccc(/C=N/NC(=O)C(NC(=O)c2ccccc2)c2n[nH]c(=O)c3ccccc23)cc1 (stereo unspecified)	-2.3%
COC(=O)C1=C(C(=O)OC)[C@@H]2N(C)c3ccccc3[C@@]23C[C@@H](C(=O)OC)N(C(C)=O)C3=N1	0.7%

SMILES	inhibition
O=C(NCCc1ccccc1)c1ccc(NC2=NC3CS(=O)(=O)CC3S2)cc1 (stereo unspecified)	0%
CCN(CC)CCCNC(=O)CCn1nc(-c2ccc(Cl)cc2)ccc1=O	2.5%
O=c1ccc2c(-c3ccccc3S(=O)(=O)O)c3ccc(O)c(O)c3oc-2c1O	47.9% (active)
c1ccc(-n2cccc2)c(N2CCCCC2)c1	-7.4%
Cc1nn(C(C)CC(=O)O)c(C)c1C (stereo unspecified)	3.3%
CC1Cn2c(nnc2-c2cccs2)S1 (stereo unspecified)	-1.1%
CCOC(=O)C(=Cc1ccccc1)C(=O)c1ccccc1	24%
O=C(NNC(=S)NCCCN1CCOCC1)c1ccncc1	3.2%
CCCCS(=O)c1snnc1C (stereo unspecified)	-4.7%
NC(=O)C1=C[C@@H](c2ccc3c(c2)OCO3)C[C@@H](OCCCCO)O1	1.5%
COc1cccc(NC(=O)Cn2c3ccc(F)cc3c3nc4n(c(=O)c32)CCS4)c1	4.8%
COc1ccccc1OCCNC(=O)c1cc([N+](=O)[O-])cc([N+](=O)[O-])c1	-9.6%
Cc1cc(C)nc(S/C=C/C(=O)c2ccccc2)n1	46.1% (active)
CN(O)C(=S)c1ccccc1	73.3% (active)
COC(=O)CN1C(=O)[C@H]2[C@@H](/C=C/c3ccccc3)N3C(=O)CN(Cc4ccccc4)C(=O)[C@@]3(Cc3ccccc3)[C@H]2C1=O	-9.8%
S=C(NCCC1=CCCCC1)Nc1ccccc1	-7%
Cc1ccc(S(=O)(=O)N2CCOCC2)cc1NC(=O)c1ccncc1	-5.9%
CC1CCN(CCCNC(=O)CN2C(=O)CSc3ccc(S(=O)(=O)N4CCCCC4)cc32)CC1	2%
CSCCC(NS(=O)(=O)c1ccc(C)cc1)C(=O)NCCc1c[nH]c2ccccc12 (stereo unspecified)	-6%
O=C(CSc1nc2cc3c(cc2c(=O)n1CCC1=CCCCC1)OCO3)NCc1ccco1	6.1%
NC(=O)C1(Nc2ccc([N+](=O)[O-])cc2)CCCC1	1.8%

SMILES	inhibition
Cc1ccc(-c2ccnc3[nH]n(-c4ccccc4)c(=O)c23)cc1	12.9%
COc1cc(NC(=O)C2CCN(c3cnccn3)CC2)cc(OC)c1	-10.3%
O=C(C1CC(=O)N(C2CCCCC2)C1)N1CCN(c2ccccc2)CC1 (stereo unspecified)	37% (active)
O=[N+]([O-])c1ccc(N=NNc2ccc([N+](=O)[O-])cc2)cc1	39.7% (active)
C=CCOc1ccc(Cl)cc1CNCCCN1CCOCC1	-3%
CCOC(=O)C1CCN(C(=O)c2oc3ccc(S(=O)(=O)N4CCCCCC4)cc3c2C)CC1	-3.5%
O=C1/C(=C\c2ccc([N+](=O)[O-])cc2)CS(=O)(=O)C/C1=C/c1ccc([N+](=O)[O-])cc1	96.9% (active)
CSCCC(NC(=O)COc1ccccc1)C(=O)OCC(=O)c1cc2ccccc2o1 (stereo unspecified)	37.7% (active)
CCc1nc2c(OCCOc3ccccc3)cccn2c1N(C)C(=O)c1ccccc1F	4.8%
CC(=O)c1cc(NC(=O)c2ccccc2)c(=O)oc1/C=C/N(C)C	9.9%
Cc1ccc(-c2noc(CCC(=O)Nc3ccccc3N3CCN(C)CC3)n2)cc1	6%
Cc1ccc([C@H]2N[C@]3(CCCN(Cc4ccccc4)C3=O)[C@H]3C(=O)N(Cc4ccccc4)C(=O)[C@@H]23)cc1	3.3%
O=C1C=CC(=O)N1c1ccc(N2CCCCC2)cc1	74.7% (active)
CCCNC(=O)C1(C)CCN(C(=O)c2cc(F)ccc2C)C1 (stereo unspecified)	0.9%
CC(NC(=S)NNS(=O)(=O)c1ccc(C(C)(C)C)cc1)c1ccccc1 (stereo unspecified)	-0.6%
O=[N+]([O-])c1ccccc1N/N=C1\CCc2ccccc21	2.8%
CC(=O)Nc1cc(-c2ccc(N3CCN(C)CC3)cc2)cn2c(-c3ccc(F)cc3)cnc12	89.5% (active)
CC(=O)c1ccc(S(=O)(=O)N(C)CCCC(=O)N(C)Cc2ccccc2F)cc1	0.4%
Cc1ccc(CCNC(=O)C2CCN(S(=O)(=O)N3CCCC3)CC2)cc1	0.7%
